Experimental findings from PubChem BioAssay (NCI) are described below.

Compounds without any hit were thinned out: in the full panel of roughly 83,000, 20% have a hit.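 96-well plates, one dose, 48 hours. Percent growth reported; active if below 10.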 Values without a mark were called inactive. The source made the active and inactive calls.

What all share (assay): NCI-60 one-dose screen, 48 h (100 = growth as untreated, 0 = no growth, -100 = all killed)
The subject of one test is SR leukemia. The conditions noted are these: 10 µM unless noted.
The next test deals with RPMI-8226 leukemia. The conditions noted are these: 10 µM unless noted.
For a further test, the system named is OVCAR-8 ovarian. The conditions noted are these: 10 µM unless noted.
For a further test, the system named is OVCAR-5 ovarian. The conditions noted are these: 10 µM unless noted.
Another test concerns OVCAR-4 ovarian. The conditions noted are these: 10 µM.
Another test has as its system SK-OV-3 ovarian. The conditions noted are these: 10 µM unless noted.
The test system of a further test is IGROV1 ovarian. The conditions noted are these: 10 µM unless noted.
The subject of the next test is HS 578T breast. The conditions noted are these: 10 µM unless noted.
The subject of the next test is NCI/ADR-RES ovarian. The conditions noted are these: 10 µM unless noted.
For another test, the system named is T-47D breast. The conditions noted are these: 10 µM unless noted.
The next test relates to BT-549 breast. The conditions noted are these: 10 µM unless noted.
A further test relates to MDA-MB-435 melanoma. The conditions noted are these: 10 µM unless noted.
The next test relates to SW-620 colon. The conditions noted are these: 10 µM unless noted.
The subject of another test is MCF7 breast. The conditions noted are these: 10 µM unless noted.
The subject of a further test is HCT-116 colon. The conditions noted are these: 10 µM unless noted.
Another test concerns HCC-2998 colon. The conditions noted are these: 10 µM unless noted.
A further test concerns KM12 colon. The conditions noted are these: 10 µM unless noted.
For the next test, the system named is OVCAR-3 ovarian. The conditions noted are these: 10 µM unless noted.

`Nc1cc(N)c(N=Nc2ccc(S(=O)(=O)O)cc2)cc1N=Nc1ccc(-c2ccc(N=Nc3ccc(O)c(C(=O)O)c3)cc2)cc1`: the growth in the test on SR leukemia was 110%; in the test on RPMI-8226 leukemia, 99.2%; in the test on OVCAR-8 ovarian it was 100%; with OVCAR-5 ovarian, 108%; in the test with OVCAR-4 ovarian, 103%; in the test on SK-OV-3 ovarian, 100%. Also, the growth with IGROV1 ovarian was 104%; in the test with HS 578T breast, 105%; in the test on NCI/ADR-RES ovarian, 98.9%; with T-47D breast, 90.1%; with BT-549 breast, 113%; in the test with MDA-MB-435 melanoma, 100%. The growth is 105% with SW-620 colon; 95.5% in the test on MCF7 breast; 102% in the test with HCT-116 colon; 104% in the test on HCC-2998 colon; 101% in the test with KM12 colon.

Regarding `CCCCCCCCCCCCCCCCCCNC(=S)N/N=C/c1ccc(OC)c(OC)c1`, the growth is 81.2% in the test with SR leukemia; 89.7% with RPMI-8226 leukemia; 101% with OVCAR-8 ovarian; 93.8% in the test on OVCAR-5 ovarian; 98.5% with OVCAR-4 ovarian; 98.5% in the test with SK-OV-3 ovarian. In addition, the growth is 94.2% in the test with IGROV1 ovarian; 100% in the test on HS 578T breast; 97.3% in the test with NCI/ADR-RES ovarian; 95.8% with T-47D breast; 79.9% in the test on BT-549 breast; 97.4% in the test with MDA-MB-435 melanoma. Also, the growth was 99.2% in the test with SW-620 colon, 101% with HCC-2998 colon and 97.1% with KM12 colon.

For `N#C/C(=C(/O)CCCO)c1nc2ccccc2c(=O)[nH]1`, the growth was 90.9% with SR leukemia; 91.1% in the test with RPMI-8226 leukemia; 107% with OVCAR-8 ovarian; 92.5% in the test with OVCAR-5 ovarian; 104% with OVCAR-4 ovarian; 105% with SK-OV-3 ovarian. The growth was 109% with IGROV1 ovarian; 102% in the test on HS 578T breast; 95% with NCI/ADR-RES ovarian; 101% with T-47D breast; 109% with BT-549 breast; 168% in the test with MDA-MB-435 melanoma. For the same compound, the growth is 108% in the test with SW-620 colon; 86.6% with MCF7 breast; 98.9% in the test on HCT-116 colon; 73.5% in the test on HCC-2998 colon; 100% with KM12 colon.

As for `CCCCC1COc2cccc3c2N1C=C/C3=C\C(=O)n1ccc2ccccc21` (configuration not stated), the growth is 16.5% in the test with SR leukemia; 65.7% in the test with RPMI-8226 leukemia; 91.8% in the test on OVCAR-8 ovarian; 94.5% with OVCAR-5 ovarian; 65.2% in the test with OVCAR-4 ovarian; 77.1% with SK-OV-3 ovarian. The growth in the test on IGROV1 ovarian is 70.2%; in the test with OVCAR-3 ovarian it was 68.4%; in the test with NCI/ADR-RES ovarian it was 67.2%; with BT-549 breast, 89.9%; in the test with MDA-MB-435 melanoma it was -16.4% (active); in the test on SW-620 colon, 46.4%. For the same compound, the growth in the test on MCF7 breast was 48.6%; in the test with HCT-116 colon, 58.3%; with HCC-2998 colon, 101%.

As to `COc1ccc2nc3c(cc2c1)C(=O)CC(C(F)(F)F)C3` (configuration not stated), the growth in the test with SR leukemia was 16.4%; in the test with RPMI-8226 leukemia, 93.3%; in the test with OVCAR-8 ovarian, 40%; with OVCAR-5 ovarian, 57.7%; in the test on OVCAR-4 ovarian, 95.7%; with SK-OV-3 ovarian, 56.8%. The growth is 36.6% with IGROV1 ovarian; 5.3% (active) in the test on OVCAR-3 ovarian; 41.1% in the test on T-47D breast; 61% in the test with BT-549 breast; -47.7% (active) with MDA-MB-435 melanoma; 41.5% in the test on SW-620 colon. For the same compound, the growth is 83.1% in the test with MCF7 breast, 11.9% with HCT-116 colon and 84% in the test on HCC-2998 colon.

On to `O=C1C(Cl)=C(Nc2ccc3cn[nH]c3c2)C(=O)c2ccccc21`, for which the growth in the test on SR leukemia was -52% (active); in the test with RPMI-8226 leukemia it was -54.7% (active); in the test on OVCAR-8 ovarian, -58.2% (active); with OVCAR-5 ovarian it was -37.9% (active); in the test on OVCAR-4 ovarian, -98.9% (active); with SK-OV-3 ovarian it was 87.2%. The growth in the test with IGROV1 ovarian is -83.5% (active); with OVCAR-3 ovarian it was -100% (active); in the test on NCI/ADR-RES ovarian, -67.5% (active); in the test on T-47D breast, -52.3% (active); with MDA-MB-435 melanoma it was -95% (active); in the test with SW-620 colon, -86% (active). Further, the growth in the test with MCF7 breast is -68.3% (active); in the test on HCT-116 colon, -98.6% (active); in the test on HCC-2998 colon, -83% (active); in the test on KM12 colon it was 28%.

For the compound `Nc1nc(Nc2ccccc2)c2ncn(Cc3ccc4c(c3)OCO4)c2n1`, the growth with SR leukemia was 13.6%; in the test on RPMI-8226 leukemia, 30.6%; in the test with OVCAR-8 ovarian, 55.1%; in the test with OVCAR-5 ovarian, 71.5%; in the test on OVCAR-4 ovarian, 66.9%; with SK-OV-3 ovarian, 51.2%. The growth in the test on IGROV1 ovarian is 64.2%; in the test with OVCAR-3 ovarian it was 24.1%; with NCI/ADR-RES ovarian, 9.58% (active); in the test on T-47D breast, 33.8%; in the test on MDA-MB-435 melanoma it was -23.4% (active); with MCF7 breast, 21.3%. In addition, the growth in the test with HCT-116 colon is 35.2%; with HCC-2998 colon, 71%; in the test with KM12 colon, 26.2%.

Consider `O=C(O)c1cc([N+](=O)[O-])ccc1Br`, for which the growth was 112% in the test with SR leukemia; 99% with RPMI-8226 leukemia; 101% in the test with OVCAR-8 ovarian; 90.8% in the test on OVCAR-5 ovarian; 99.2% in the test on OVCAR-4 ovarian; 113% in the test on SK-OV-3 ovarian. For the same compound, the growth is 103% with IGROV1 ovarian; 106% in the test on HS 578T breast; 98.1% in the test with NCI/ADR-RES ovarian; 101% with T-47D breast; 91.5% in the test on BT-549 breast; 98.5% in the test with MDA-MB-435 melanoma. Moreover, the growth in the test with MCF7 breast was 95.8%; with HCT-116 colon, 99.5%; with HCC-2998 colon, 104%.

Regarding `CCN=C1C=CC(=C(c2ccc(N(CC)CC)cc2)c2ccc(N(CC)CC)cc2)c2ccccc21`, the growth was -7.85% (active) with SR leukemia; -39.8% (active) in the test on RPMI-8226 leukemia; -52.7% (active) in the test with OVCAR-8 ovarian; -40.1% (active) in the test on OVCAR-5 ovarian; -18.4% (active) in the test on OVCAR-4 ovarian; -70.2% (active) with SK-OV-3 ovarian. For the same compound, the growth in the test on IGROV1 ovarian is -56.7% (active); with HS 578T breast, -20.1% (active); with NCI/ADR-RES ovarian it was -16.3% (active); with T-47D breast, -45.7% (active); with BT-549 breast it was -67.2% (active); in the test with MDA-MB-435 melanoma it was -31.6% (active). Moreover, the growth in the test on SW-620 colon is -42.9% (active); with MCF7 breast, -74% (active); in the test on HCT-116 colon, -45.7% (active); in the test on HCC-2998 colon, -81% (active); in the test with KM12 colon, -86.2% (active).
